Paper PMC5540273 (PLoS ONE, 2017)
Values joined by “and” are separate entries in the source; they are usually repeats but may differ in a detail not shown here. Identical values can stand only once. Like-named read-outs stand apart in the source and are kept apart here.

Key:
Conditions in all cases: concentration: 1 μM, replicates: in singlicate, n = 1
[1] = tested on: AAK1
[2] = tested on: ABL1-nonphosphorylated
[3] = tested on: ABL1-phosphorylated
[4] = tested on: ABL2
[5] = tested on: ACVR1B
[6] = tested on: ACVR1
[7] = tested on: ACVR2A
[8] = tested on: ACVR2B
[9] = tested on: ACVRL1
[10] = tested on: T1, ADCK3
T1 construct: gene CABC1

[11] = tested on: ADCK4
[12] = tested on: AKT1
[13] = tested on: AKT2
[14] = tested on: AKT3
[15] = tested on: ALK
[16] = tested on: T2, AMPK-alpha1
T2 construct: gene PRKAA1
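Note: KINOMEscan kinase panel screen.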

Compound: Cl.Nc1ncnc2occ(-c3ccc(NC(=O)Nc4cc(C(F)(F)F)ccc4F)cc3)c12 [SB-707548]
- %Inh [1]: 0%
- %Inh [2]: 99.1%
- %Inh [3]: 50%
- %Inh [4]: 81%
- %Inh [5]: 0%
- %Inh [6]: 1%
- %Inh [7]: 81%
- %Inh [8]: 2%
- %Inh [9]: 0%
- %Inh [10]: 10%
- %Inh [11]: 28%
- %Inh [12]: 0%
- %Inh [13]: 0%
- %Inh [14]: 0%
- %Inh [15]: 75%
- %Inh [16]: 5%

Compound: O=C(NCCNc1ccnc(Nc2ccc(F)cc2)n1)Nc1ccccc1F [GSK1379880]
- %Inh [1]: 0%
- %Inh [2]: 0%
- %Inh [3]: 0%
- %Inh [4]: 24%
- %Inh [5]: 0%
- %Inh [6]: 0%
- %Inh [7]: 0%
- %Inh [8]: 0%
- %Inh [9]: 0%
- %Inh [10]: 0%
- %Inh [11]: 19%
- %Inh [12]: 0%
- %Inh [13]: 0%
- %Inh [14]: 0%
- %Inh [15]: 25%
- %Inh [16]: 0%

Compound: Cl.Oc1cccc(Nc2ccnc3cc(-c4ccncc4)ccc23)c1 [GW494601]
- %Inh [1]: 42%
- %Inh [2]: 100%
- %Inh [3]: 99.9%
- %Inh [4]: 99.4%
- %Inh [5]: 67%
- %Inh [6]: 99.8%
- %Inh [7]: 97.2%
- %Inh [8]: 95%
- %Inh [9]: 81%
- %Inh [10]: 1%
- %Inh [11]: 68%
- %Inh [12]: 0%
- %Inh [13]: 0%
- %Inh [14]: 0%
- %Inh [15]: 47%
- %Inh [16]: 0%

Compound: CCc1ccnc(/C=C/c2n[nH]c3cc(Sc4ccccc4C(=O)NC)ccc23)c1
- %Inh [1]: 22%
- %Inh [2]: 98%
- %Inh [3]: 89%
- %Inh [4]: 76%
- %Inh [5]: 3%
- %Inh [6]: 0%
- %Inh [7]: 0%
- %Inh [8]: 0%
- %Inh [9]: 0%
- %Inh [10]: 0%
- %Inh [11]: 0%
- %Inh [12]: 0%
- %Inh [13]: 0%
- %Inh [14]: 8%
- %Inh [15]: 11%
- %Inh [16]: 0%

Compound: c1ccc(-c2n[nH]cc2-c2ccnc3ccccc23)nc1 [GW271431]
- %Inh [1]: 16%
- %Inh [2]: 14%
- %Inh [3]: 1%
- %Inh [4]: 16%
- %Inh [5]: 79%
- %Inh [6]: 46%
- %Inh [7]: 2%
- %Inh [8]: 75%
- %Inh [9]: 0%
- %Inh [10]: 20%
- %Inh [11]: 24%
- %Inh [12]: 0%
- %Inh [13]: 2%
- %Inh [14]: 0%
- %Inh [15]: 19%
- %Inh [16]: 19%

Compound: COc1ccc(COc2cc(-n3cnc4ccccc43)sc2C(N)=O)cc1 [GSK1024304]
- %Inh [1]: 29%
- %Inh [2]: 0%
- %Inh [3]: 0%
- %Inh [4]: 15%
- %Inh [5]: 0%
- %Inh [6]: 0%
- %Inh [7]: 0%
- %Inh [8]: 0%
- %Inh [9]: 0%
- %Inh [10]: 0%
- %Inh [11]: 0%
- %Inh [12]: 0%
- %Inh [13]: 0%
- %Inh [14]: 54%
- %Inh [15]: 23%
- %Inh [16]: 26%

Compound: Cc1c(Cn2c(C)nn3c(=O)cc(N4CCOC(C)C4)nc23)cccc1C(F)(F)F (centres unmarked) [GSK2344444]
- %Inh [1]: 0%
- %Inh [2]: 0%
- %Inh [3]: 0%
- %Inh [4]: 11%
- %Inh [5]: 0%
- %Inh [6]: 0%
- %Inh [7]: 22%
- %Inh [8]: 0%
- %Inh [9]: 5%
- %Inh [10]: 3%
- %Inh [11]: 0%
- %Inh [12]: 0%
- %Inh [13]: 6%
- %Inh [14]: 0%
- %Inh [15]: 0%
- %Inh [16]: 0%

Compound: CC(C)(CN)c1nc(-c2ccc(Cl)c(O)c2)c(-c2ccncc2)[nH]1.O=C(O)C(F)(F)F [SB-477794]
- %Inh [1]: 0%
- %Inh ([2]; 1 µM): 96.1% and 94.7%
- %Inh ([3]; 1 µM): 99.4% and 98.9%
- %Inh ([4]; 1 µM): 92.4% and 89%
- %Inh ([5]; 1 µM): 87% and 91.7%
- %Inh ([6]; 1 µM): 96.5% and 93.4%
- %Inh ([7]; 1 µM): 1% and 25%
- %Inh ([8]; 1 µM): 91.9% and 91%
- %Inh ([9]; 1 µM): 61% and 67%
- %Inh ([10]; 1 µM): 7% and 17%
- %Inh ([11]; 1 µM): 54% and 35%
- %Inh ([12]; 1 µM): 5% and 25%
- %Inh ([13]; 1 µM): 21% and 8%
- %Inh ([14]; 1 µM): 34% and 100%
- %Inh ([15]; 1 µM): 34% and 16%
- %Inh [16]: 0%

Compound: COC(=O)Nc1nc2cc(Oc3ccc(NC(=O)Nc4cc(F)ccc4F)cc3)ccc2[nH]1.Cl [GW701424]
- %Inh [1]: 30%
- %Inh [2]: 94.5%
- %Inh [3]: 40%
- %Inh [4]: 74%
- %Inh [5]: 0%
- %Inh [6]: 0%
- %Inh [7]: 0%
- %Inh [8]: 0%
- %Inh [9]: 0%
- %Inh [10]: 7%
- %Inh [11]: 40%
- %Inh [12]: 0%
- %Inh [13]: 4%
- %Inh [14]: 0%
- %Inh [15]: 28%
- %Inh [16]: 0%

Compound: Nc1nc(-c2ccc3c(N)n[nH]c3c2)cc(N2CCCC2)n1 [GSK2227430]
- %Inh [1]: 17%
- %Inh [2]: 0%
- %Inh [3]: 0%
- %Inh [4]: 0%
- %Inh [5]: 0%
- %Inh [6]: 0%
- %Inh [7]: 0%
- %Inh [8]: 0%
- %Inh [9]: 0%
- %Inh [10]: 0%
- %Inh [11]: 2%
- %Inh [12]: 0%
- %Inh [13]: 3%
- %Inh [14]: 0%
- %Inh [15]: 4%
- %Inh [16]: 0%

Compound: NCCNS(=O)(=O)c1ccc(-c2ccnc3[nH]ccc23)cc1 [GSK977617]
- %Inh ([1]; 1 µM): 67% and 57%
- %Inh [2]: 0%
- %Inh ([3]; 1 µM): 9% and 0%
- %Inh ([4]; 1 µM): 22% and 1%
- %Inh ([5]; 1 µM): 3% and 0%
- %Inh [6]: 0%
- %Inh [7]: 0%
- %Inh ([8]; 1 µM): 2% and 0%
- %Inh [9]: 0%
- %Inh ([10]; 1 µM): 0% and 6%
- %Inh ([11]; 1 µM): 32% and 21%
- %Inh ([12]; 1 µM): 77% and 66%
- %Inh ([13]; 1 µM): 15% and 10%
- %Inh ([14]; 1 µM): 88% and 83%
- %Inh ([15]; 1 µM): 60% and 36%
- %Inh ([16]; 1 µM): 50% and 38%
